Reference: PubChem BioAssay (NCI)
Where “and” joins values, the source holds several entries; their conditions need not be identical. Equal values may be shown once. The panel holds about 83,000 compounds, 20% with a hit somewhere; the sample as a whole holds those more often.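 Assay: single dose, 48 h. Readout: percent growth (0 = no net growth; negative = cell death). Active: <10.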 Calls of active or inactive are those of the source.

The molecules below were run on MDA-MB-468 breast (assay: NCI-60 one-dose screen, 48 h (100 = growth as untreated, 0 = no growth, -100 = all killed)). Details: 10 µM unless noted.

| SMILES | growth |
| --- | --- |
| Nc1ccc(-c2nc3cc(Oc4ccc(Oc5ccc6[nH]c(-c7ccc(N)cc7)nc6c5)cc4)ccc3[nH]2)cc1 | 90.3% (inactive) |
| O=CN1N=C(c2ccc(Nc3ccnc4cc(Cl)ccc34)cc2)CC1c1ccc(Cl)cc1 (centres undefined) | -0.669% (active) |
| CC(=O)OCC(COC(C)=O)(COC(C)=O)COC(C)=O | 102% (inactive) |
| Cn1c(=O)c2c(ncn2CC[N+](C)(C)C)n(C)c1=O | 101% (inactive) |
| COc1cc(/C=C/C(=O)/C=C/c2cc3ccc(Cl)cc3n(Cc3ccccc3)c2=O)ccc1O | -42.8% (active) |
| COC(=O)[C@]12CC[C@@H](C)[C@H](C)[C@@H]1C1=CC[C@@H]3[C@@]4(C)C(c5ncon5)=C[C@@](C)(CO)C4=CC[C@@]3(C)[C@]1(C)CC2 | -28.9% (active) |
| CC(=O)N1N=C(c2cc3ccccc3oc2=O)CC1c1cn(-c2ccccc2)nc1-c1ccc(C)cc1 (centres undefined) | 94.6% (inactive) |
| O=C(NNc1nc2cc(F)ccc2n2c(CN3CC4CNCC4C3)ccc12)c1cnccn1 (centres undefined) | 3.88% (active) |
| O=C(c1ccccc1O)N1CCCC1 | 94.1% (inactive) |
| CCCCCOC(=O)c1cccc(NC(=O)CN(CC)CC)c1 | 106% (inactive) |
| CCOC(=O)C(CCC(C)C)C(=O)OCC | 105% (inactive) |
| Cc1ccc(C(=O)c2ccc(CC(=O)N=Nc3c(O)[nH]c4ccc(OC(F)(F)F)cc34)n2C)cc1 | 108% (inactive) |
| CCn1cc(C(=O)O)c(=O)c2cc(F)c(N3CCNCC3)cc21 | 93.2% (inactive) |
| Cn1c(=O)c2[nH]c(CCCCCCCCc3nc4ccccc4[nH]3)nc2n(C)c1=O | 10.7% (inactive) and 21.7% (inactive) |
| O=C(O)C1(C(=O)O)CCC1.[NH2-].[NH2-].[Pt+2] | 106% (inactive) |
| Oc1c(Br)cc(Br)c2ccc(Cn3cc(-c4ccccc4C(F)(F)F)nn3)nc12 | 72.4% (inactive) |
| C=C(C)[C@@H]1CC[C@]2(C(=O)N3CCN(C)CC3)CC[C@]3(C)[C@H](CC[C@@H]4[C@@]5(C)C/C(=C/c6ccncc6)[C@H](O)C(C)(C)[C@@H]5CC[C@]43C)[C@@H]12 | -25.5% [100 µM] (active) |
| CC(=O)Nc1ccc2c(c1)Cc1c(F)cccc1-2 | 8.46% (active) |
| CCN(CC)CCCC(C)Nc1cnc(C(=O)Nc2ccc(Cl)c3cccnc23)cn1 (centres undefined) | -28% (active) |
| CCN(CCNc1ccc(C)c2sc3ccccc3c(=O)c12)CC(C)(C)O | 26% (inactive) |

| SMILES | growth |
| --- | --- |
| CC/C(=C(/c1ccc(Cl)cc1)c1ccc(OCCN2CCCC2)cc1)c1ccccc1 | 46.9% (inactive) |
| N#Cc1nc(-c2cccc(Br)c2)cc(-c2ccc(Nc3nc(N4CCCCC4)nc(N4CCCCC4)n3)cc2)c1N | -26.3% (active) |
| CN(C)CCCN1c2ccccc2CCc2ccc(Cl)cc21 | -21.6% (active) |
| COCC[C@H]1CCC/C=C/[C@@H]2C[C@H](O)C[C@H]2[C@H](O)/C=C/C(=O)O1 | -50.7% (active) |
| Cc1cc(C)c(/C=C2\C(=O)Nc3ccc(NC(=O)CCCCCCC(=O)NO)cc32)[nH]1 | 13% (inactive) |
| O[C@@H]1CCO[C@H](c2ccc3ccccc3c2)C1 | 107% (inactive) |
| COC(=O)C1CC(=O)N(C(=O)Nc2ccc(Cl)cc2Cl)C1 (centres undefined) | 97.8% (inactive) |
| C#C[C@]1(O)CC[C@H]2[C@@H]3CC=C4c5sc(Nc6ncccc6C)nc5CC[C@]4(C)[C@H]3CC[C@@]21C | -8.36% (active) |
| CCN(CC)CCCC(C)Nc1c2ccc(Cl)cc2nc2cc(OC)c(OC)cc12 (centres undefined) | -44% (active) |
| O=C(/C=C/c1sc(Cl)nc1Cl)c1ccc(F)cc1 | 40.9% (inactive) |
| C/C(=N\NC(=O)CSc1nc2ccccc2c(=O)n1CCc1ccc(S(N)(=O)=O)cc1)c1ccccn1 | 25.3% (inactive) |
| CCOC(=O)C(=O)/C(=C\c1ccc(Cl)cc1)C(=O)N1C(=S)NC(=O)C1CC(C)C (centres undefined) | 90% (inactive) |
| COc1ccc2c(c1)Oc1nc(N)c(C#N)c(N)c1C2Sc1ccc(SC)cc1 (centres undefined) | -40.8% (active) |
| CCN(CCN(C)C)C(=O)CNCc1cc(C(N)=O)ccn1 | 101% (inactive) |
| COc1ccc(C2=NN(C(N)=S)C(c3ccc4c(c3)OCO4)C2)cc1 (centres undefined) | -0.33% (active) |
| Cc1nc(Nc2ccccn2)sc1C(=O)/C=C/c1ccc(Cl)cc1 | 16.4% (inactive) |
| O=C(c1ccccc1)C(O)C(Br)(CBr)c1ccccc1 (centres undefined) | 50.7% (inactive) |
| CS(=O)(=O)Nc1cc(-c2ccc3ncnc(Nc4ccc5[nH]ncc5c4)c3c2)cnc1Cl | 16.6% (inactive) |
| COC1/C=C/OC2(C)Oc3c(C)c(O)c4c(O)c(c(/C=N/N(c5ccccc5)c5ccccc5)c(O)c4c3C2=O)NC(=O)C(C)=C/C=C/C(C)C(O)C(C)C(O)C(C)C(OC(C)=O)C1C (centres undefined) | -44.7% (active) |
